Measured values: PubChem BioAssay (NCI)
This is part of a sample that, as a whole, favours compounds with a hit. Of some 79,000 tested, about 15% had one in any assay. A number with no mark means an inactive call. The source made the active and inactive calls. Cut-off read from the data, not from the text of the source: active = growth inhibition above about 70%; inactive = the rest.

Tests used:
[1] = NCI Yeast Anticancer Drug Screen. Data for the rad50 strain (AID 155);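 note: 0% = growth of vehicle-only cultures of the same strain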; details: S. cerevisiae rad50 strain growth inhibition; at 50.0 µM; stronger effect = higher value
Procedure, shortened: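 Genetically altered yeast (DNA repair pathway); compound treatment; growth inhibition vs vehicle ctrl.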

[2] = NCI Yeast Anticancer Drug Screen. Data for the mec2-1 strain (AID 157); details: S. cerevisiae mec2-1 strain, at 50.0 µM, stronger effect = higher value
Procedure, shortened: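 Compounds were applied to mec2-1 yeast cells. Their growth was then compared with that of vehicle-treated cultures to give growth inhibition.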

[3] = NCI Yeast Anticancer Drug Screen. Data for the sgs1 mgt1 strain (AID 161);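 note: 0% = growth of cultures given vehicle only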; details: S. cerevisiae sgs1 mgt1 strain, at 50.0 µM, stronger effect = higher value
Procedure, shortened: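 This yeast growth screen uses a strain with defined DNA-repair lesions; compound-treated growth is compared with vehicle-treated growth.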

[4] = NCI Yeast Anticancer Drug Screen. Data for the cln2 rad14 strain (AID 165);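 note: 0% = growth equal to vehicle treated cultures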; details: S. cerevisiae cln2 rad14 strain, at 50.0 µM, stronger effect = higher value
Procedure, shortened: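 Strain: cln2 rad14 yeast, altered in cell cycle control and DNA damage repair. Read-out: growth inhibition vs vehicle.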

[5] = NCI Yeast Anticancer Drug Screen. Data for the bub3 strain (AID 167); details: S. cerevisiae bub3 mutant strain, at 50.0 µM, stronger effect = higher value
Procedure, shortened: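 Yeast carrying a defined mutation is treated with each compound, and growth is compared with that of vehicle-exposed cells to give inhibition.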

[6] = NCI Yeast Anticancer Drug Screen. Data for the mlh1 rad18 strain (AID 175); details: S. cerevisiae mlh1 rad18 strain growth inhibition; at 50.0 µM; stronger effect = higher value
Procedure, shortened: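 A repair-deficient yeast strain is exposed to test compound, and growth is scored relative to vehicle-treated controls.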

| SMILES | growth inhibition [1] | growth inhibition [2] | growth inhibition [3] | growth inhibition [4] | growth inhibition [5] | growth inhibition [6] |
| --- | --- | --- | --- | --- | --- | --- |
| CCCCOP(=O)(Cc1ccc(Cl)cc1Cl)OCCCC | 99.5% (active) | 99.7% (active) | 99.5% (active) | 99% (active) | 99.4% (active) | 99.5% (active) |
| O=C1Oc2ccccc2C(=O)Oc2ccccc2C(=O)Oc2ccccc2C(=O)Oc2ccccc21 | -43.7% | -38.6% | -24.2% | -8.25% | -22.1% | -29.6% |
| CCC1SCC(C)(C)NC1=O (stereo not given) | 4.9% | 13.4% | -3.85% | -39.2% | 28.8% | 1.4% |
| CC(C#N)(CCl)OS(=O)(=O)CCCl (stereo not given) | 37.4% | 21.4% | 6.4% | 16.9% | 48.7% | 25.4% |
| COc1cc(OC)c(C(C)=O)c(C(C)=O)c1 | -15.8% | -13.6% | -13.6% | -5.3% | -10.6% | -2.55% |
| O=C(c1ccc(C2CCCCC2)cc1)C(C(c1ccccc1)N1CCOCC1)N1CCOCC1 (stereo not given) | -54.7% | -16.6% | -19.9% | -10.6% | -3.75% | 23.9% |
| CCOC(=O)CC1(c2ccccc2)OC(=O)c2ccccc21 (stereo not given) | 9.05% | 13.2% | 8.65% | 4.75% | 16.9% | -11.2% |
| O=[N+]([O-])c1ccc2c3c(ccc([N+](=O)[O-])c13)CC2 | -9.35% | -13.3% | -6.75% | -29.2% | -18.4% | -18.3% |
| CCOC(=O)CC1CCC(CCCCC2CCC(CC(=O)OCC)CC2)CC1 (stereo not given) | 76% (active) | 44.5% | 80% (active) | 57.4% | 22.2% | 45.2% |
| CN1c2ccccc2C(=O)NC12CCN(CC1COc3ccccc3O1)CC2 (stereo not given) | 58.1% | 71.4% (active) | 82.4% (active) | 62.9% | 66.5% | 66% |
| C=CCCCCCCCCC(=O)Nc1cc(Cl)ccc1C | -0.25% | -5% | -10.4% | -22.9% | -10.8% | -2.7% |
| Cc1ccc(NC(=O)CCSC(=O)Nc2ccc(C)cc2)cc1 | -1.2% | -2.65% | -7.05% | 21.2% | 8.1% | 7.9% |
| C/C(=N/Nc1ccc([N+](=O)[O-])cc1[N+](=O)[O-])C(C)(C)C | -3.05% | -13.2% | 0.35% | 3.15% | -8.75% | -13.2% |
| CN=C(C#N)c1ccccc1 | -10.6% | -17.1% | -2.6% | -28.9% | 8.7% | -15.8% |
| COc1ccc(OC)c2c(Cl)ccnc12 | 17.1% | 15.1% | 15.6% | 20.8% | 11.1% | 24.5% |
| CC(C)=CCc1c(O)ccc(C(=O)C2C(c3c(O)cc(-c4cc5ccc(O)cc5o4)cc3O)C=C(C)CC2c2ccc(O)cc2O)c1O (stereo not given) | 87% (active) | 90.7% (active) | 90% (active) | 89.4% (active) | 88.2% (active) | 87.9% (active) |
| CCNc1ccc(S(=O)(=O)O)cc1C(=O)O | 0.45% | 4.05% | 0% | -11.8% | 1.25% | -4.6% |
| Cc1c(Cc2ccccc2)c(N2CCOCC2)n2c(nc3ccccc32)c1C#N | 4.75% | 5.25% | 0.65% | -4.55% | -2.8% | 5.65% |
| O=c1[nH]c2ccccc2[nH]1 | -18.8% | -14.9% | -7.6% | -28% | -13.2% | -14.4% |
| CCOC(=O)Cn1c(=O)c2ccccc2c2cc([N+](=O)[O-])ccc21 | -6.45% | 11.3% | 13.2% | 5.95% | -3.65% | -11.7% |
